In PubChem BioAssay AID2061166 (Soto Lab, Mitchell Center for Alzheimers Disease and …, 2025) one finds inhibition data, which are given here for 33 compounds.

Where “and” joins values, the source holds several entries; their conditions need not be identical. Equal entries are not always repeated. A number with no mark means an inactive call.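 How the source made its calls: active means mean tau seeding fluorescence area under 1% of vehicle, meaning inhibition above a set limit; inactive means the rest.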

For the assay, the target named is Microtubule-associated protein tau (Homo sapiens) (UniProt P10636). Put plainly: blockers of AD brain-seeded tau fibril growth – biochemical, seed amplification, ThT fluorescence, primary screen (AID 2061166). As to conditions: Recombinant tau seeded by AD brain, ThT fluorescence AUC; at 100 µM; stronger effect = higher value.
Sequence of Microtubule-associated protein tau (Homo sapiens) (P10636 whole entry, looked up): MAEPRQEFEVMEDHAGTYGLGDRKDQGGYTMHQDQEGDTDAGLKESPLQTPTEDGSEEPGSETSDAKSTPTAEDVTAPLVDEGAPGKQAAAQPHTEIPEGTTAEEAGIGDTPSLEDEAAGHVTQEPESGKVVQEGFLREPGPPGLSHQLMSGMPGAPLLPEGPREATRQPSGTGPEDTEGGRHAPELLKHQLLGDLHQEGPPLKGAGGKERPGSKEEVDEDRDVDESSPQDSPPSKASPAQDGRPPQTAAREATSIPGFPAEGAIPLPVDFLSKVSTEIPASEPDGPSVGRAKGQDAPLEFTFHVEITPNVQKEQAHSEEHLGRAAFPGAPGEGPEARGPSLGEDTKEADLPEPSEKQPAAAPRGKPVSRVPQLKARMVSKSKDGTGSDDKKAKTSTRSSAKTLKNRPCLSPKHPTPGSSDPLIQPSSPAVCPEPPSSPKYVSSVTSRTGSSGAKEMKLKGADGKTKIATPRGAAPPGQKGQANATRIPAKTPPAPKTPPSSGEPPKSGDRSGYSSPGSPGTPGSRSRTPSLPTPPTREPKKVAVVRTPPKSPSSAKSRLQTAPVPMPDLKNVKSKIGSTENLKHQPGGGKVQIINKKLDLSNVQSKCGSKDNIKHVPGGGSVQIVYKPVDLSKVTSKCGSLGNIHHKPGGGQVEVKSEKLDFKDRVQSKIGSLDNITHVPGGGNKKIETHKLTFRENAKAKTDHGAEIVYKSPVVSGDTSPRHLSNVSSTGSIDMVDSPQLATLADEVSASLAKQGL
For `COc1ccc2[nH]cc(CCNC(C)=O)c2c1`, the inhibition is -15.9%.
Consider `CC(OC1OCCN(Cc2n[nH]c(=O)[nH]2)C1c1ccc(F)cc1)c1cc(C(F)(F)F)cc(C(F)(F)F)c1` (stereo not drawn), for which the inhibition is 60.4%.
For `NC(=O)N1CCC(CC(=O)N2CCC(C3c4ncc(Br)cc4CCc4cc(Cl)cc(Br)c43)CC2)CC1` (stereo not drawn), the inhibition is 20.1%.
As to `CCCCOc1ccc(CC(=O)NO)cc1`, the inhibition was 16.6%.
Consider `OCCOCCN1CCN(C2=Nc3ccccc3Sc3ccccc32)CC1`, for which the inhibition is 22.2%.
With `CO/N=C(\C(=O)NC1C(=O)N2C(C(=O)[O-])=C(C[N+]3(C)CCCC3)CSC12)c1csc(N)n1` (stereo not drawn) the figure was 53.1%; with `CC(=O)OCC(=O)C1(O)C(C)CC2C3CCC4=CC(=O)C=CC4(C)C3(F)C(O)CC21C` (stereo not drawn), 46.2%; with `Nc1cccc2c1CN(C1CCC(=O)NC1=O)C2=O` (stereo not drawn), 42.8%.
As to `O=NN(CCCl)C(=O)NC1CCCCC1`, the inhibition is 14.1%.
The result for `CCCCCCCCCC(=O)O` reads 0.189%; that for `O=C(CCCN1CCC(O)(c2ccc(Cl)cc2)CC1)c1ccc(F)cc1`, -16.8%; that for `Cc1ncc(CO)c(CO)c1O` (tested in a mixture with another compound), 21.6%.
Turning to `COC(=O)/C=C/C(=O)OC`, the inhibition is 3.37%.
The result for `O=C1C=C(NC(Cc2c[nH]c3ccccc23)C(=O)O)C(=O)c2ccccc21` (stereo not drawn) reads 52.4%; that for `O=C(C=Cc1ccc(O)c(O)c1)OC(Cc1ccc(O)c(O)c1)C(=O)O` (stereo not drawn), 95%.
`CC1(C)OC2COC3(COS(N)(=O)=O)OC(C)(C)OC3C2O1` (stereo not drawn): the inhibition is 20.5%.
Turning to `COC1CC2CCC(C)C(O)(O2)C(=O)C(=O)N2CCCCC2C(=O)OC(C(C)CC2CCC(O)C(OC)C2)CC(=O)C(C)/C=C(\C)C(O)C(OC)C(=O)C(C)CC(C)/C=C/C=C/C=C/1C` (stereo not drawn), the inhibition was 14%.
On to `CCCNC1CCc2nc(N)sc2C1` (stereo not drawn), for which the inhibition is 13.7% and -33.7%.
With `C#CC1(O)CCC2C3CCC4=Cc5oncc5CC4(C)C3CCC21C` (stereo not drawn), the inhibition was 45.1%.
With `Oc1cc(O)c2c(c1)OC(c1ccc(O)c(O)c1)C(O)C2` (stereo not drawn) the figure was 88.6%; with `CS(=O)(=O)OCCCCOS(C)(=O)=O`, -40%.
With `CCC(=O)NCCC1CCc2ccc3c(c21)CCO3` (stereo not drawn) the figure was -20.8%; with `CC12CC3(O)OC(O1)C1(COC(=O)c4ccccc4)C3CC21OC1OC(CO)C(O)C(O)C1O` (stereo not drawn), -50%; with `CCOC(=O)C1=C(C)NC(C)=C(C(=O)OC)C1c1cccc(Cl)c1Cl` (stereo not drawn), 51.7%.
With `CC12CC3CC(C)(C1)CC(N)(C3)C2` the figure was 10.2%; with `COc1cc(C=CC(=O)CC(=O)C=Cc2ccc(O)c(OC)c2)ccc1O`, 86.4%; with `CCCCN1CCCCC1C(=O)Nc1c(C)cccc1C` (stereo not drawn), 7.03%.
Regarding `O=C(O)CCCc1ccccc1`, the inhibition was 8.12%.
Consider `CN(C)CCC=C1c2ccccc2CCc2ccccc21`, for which the inhibition was 13.9%.
The result for `Nc1ccccc1NC(=O)c1ccc(CNC(=O)OCc2cccnc2)cc1` reads -34.7%.
As for `OC(c1cc(C(F)(F)F)nc2c(C(F)(F)F)cccc12)C1CCCCN1` (stereo not drawn), the inhibition is 66.4%.
With `Cc1ccc(Nc2c(F)cccc2Cl)c(CC(=O)O)c1` the figure was 11.4%; with `Nc1nc(Cl)nc2c1ncn2C1CC(O)C(CO)O1` (stereo not drawn), -52.8%.

What is called inhibition is the drop in the measured response relative to a control, in per cent.
